Test results as given in PubChem BioAssay AID1159580 (chemical genetic matrix, 2015).
“And” between values parts separate entries of the source, which are not always exact repeats. Equal values may be shown once. Among all 5,500 compounds or so, about 2,000 (36%) were called active. Not shown: some 18% with an inconclusive outcome. Rule as the data show it: active = normalized growth mostly below about 0.91 (no sharp cut-off); inconclusive = no clear call, values can overlap the other calls; inactive = mostly above about 0.92. The list shows a part of the results.

Assay: chemical genetic growth profiling, strain panel (AID 1159580);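 also: tested at 20 µM; growth read once vehicle control cultures reached saturation at 30 °C; 1 = growth at the plate median or of vehicle wells; lower values mean less growth of the strain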
Conditions: S. cerevisiae deletion strains, growth OD

Measured: normalized growth

NC(N)=NC(N)=Nc1ccccc1
inactive: locus YAL013W, strain DEP1, stronger effect = lower value 1.01 and 0.984 | locus YAL021C, strain ccr4, stronger effect = lower value 1 | locus YAL026C, strain drs2, stronger effect = lower value 0.998 | locus YAL030W, strain snc1, stronger effect = lower value 1.01 | locus YAL040C, strain CLN3, stronger effect = lower value 1.08 | locus YBL061C, strain skt5, stronger effect = lower value 1 | locus YBR009C, strain hhf1, stronger effect = lower value 0.979 | locus YBR021W, strain FUR4, stronger effect = lower value 1.02 | locus YBR023C, strain chs3, stronger effect = lower value 1 | locus YBR171W, strain sec66, stronger effect = lower value 1 | locus YBR229C, strain ROT2, stronger effect = lower value 1.01 | locus YBR231C, strain swc5, stronger effect = lower value 0.987 | locus YBR279W, strain paf1, stronger effect = lower value 1 | locus YCL011C, strain gbp2, stronger effect = lower value 1 | locus YCL016C, strain dcc1, stronger effect = lower value 1 | locus YCL029C, strain bik1, stronger effect = lower value 0.995 | locus YCL061C, strain MRC1 (second series), stronger effect = lower value 1 | locus YCL061C, strain MRC1, stronger effect = lower value 0.993 | locus YCL069W, strain vba3, stronger effect = lower value 1 | locus YCR088W, strain abp1, stronger effect = lower value 1.01 | locus YDL005C, strain med2, stronger effect = lower value 0.998 | locus YDL035C, strain GPR1, stronger effect = lower value 1.01 | locus YDL040C, strain nat1, stronger effect = lower value 0.991 | locus YDL074C, strain BRE1, stronger effect = lower value 1.02 | locus YDL101C, strain DUN1, stronger effect = lower value 1.02 | locus YDL134C, strain PPH21, stronger effect = lower value 1.01 | locus YDL185W, strain tfp1, stronger effect = lower value 0.996 | locus YDL192W, strain arf1, stronger effect = lower value 0.998 | locus YDR001C, strain nth1, stronger effect = lower value 0.998 | locus YDR069C, strain doa4, stronger effect = lower value 0.995 | locus YDR101C, strain arx1, stronger effect = lower value 1.02 | locus YDR137W, strain rgp1, stronger effect = lower value 0.981 | locus YDR150W, strain NUM1, stronger effect = lower value 0.998 | locus YDR159W, strain sac3, stronger effect = lower value 0.961 | locus YDR162C, strain NBP2, stronger effect = lower value 1.01 | locus YDR195W, strain ref2 0.948 | locus YDR297W, strain sur2, stronger effect = lower value 0.999 | locus YDR318W, strain mcm21, stronger effect = lower value 0.992 | locus YDR334W, strain swr1, stronger effect = lower value 1 | locus YDR335W, strain msn5, stronger effect = lower value 1 | locus YDR363W, strain ESC2, stronger effect = lower value 1.02 | locus YDR388W, stronger effect = lower value 1 | locus YDR392W, strain spt3, stronger effect = lower value 0.903 | locus YDR502C, strain sam2, stronger effect = lower value 0.993 | locus YEL003W, strain gim4, stronger effect = lower value 0.998 | locus YEL037C, strain rad23, stronger effect = lower value 1.01 | locus YEL061C, strain CIN8 (second series), stronger effect = lower value 0.996 | locus YEL061C, strain CIN8, stronger effect = lower value 1.01 | locus YER002W, strain NOP16, stronger effect = lower value 1.03 | locus YER015W, strain faa2, stronger effect = lower value 0.998 | locus YER016W, strain bim1, stronger effect = lower value 0.999 | locus YER110C, stronger effect = lower value 0.986 | locus YER111C, strain swi4, stronger effect = lower value 0.996 | locus YER155C, strain BEM2 (second series), stronger effect = lower value 0.964 | locus YER155C, strain BEM2, stronger effect = lower value 1 | locus YER167W, strain BCK2, stronger effect = lower value 1.01 | locus YFR010W, strain ubp6, stronger effect = lower value 1.01 | locus YGL078C, strain dbp3, stronger effect = lower value 0.997 | locus YGL086W, strain mad1, stronger effect = lower value 0.997 | locus YGL167C, strain pmr1, stronger effect = lower value 0.993 | locus YGL173C, strain kem1, stronger effect = lower value 0.991 | locus YGL227W, strain vid30, stronger effect = lower value 0.997 | locus YGL240W, strain doc1, stronger effect = lower value 0.964 | locus YGL248W, strain PDE1, stronger effect = lower value 1.02 | locus YGL253W, strain hxk2, stronger effect = lower value 1.01 | locus YGR078C, strain PAC10, stronger effect = lower value 1.01 | locus YGR135W, strain pre9, stronger effect = lower value 0.995 | locus YGR229C, strain SMI1, stronger effect = lower value 0.985 | locus YGR252W, strain gcn5, stronger effect = lower value 0.993 | locus YHR013C, strain ard1, stronger effect = lower value 0.952 | locus YHR027C, strain rpn1, stronger effect = lower value 1 | locus YHR030C, strain SLT2, stronger effect = lower value 1.01 and 1 | locus YHR079C, strain IRE1 (second series), stronger effect = lower value 0.988 | locus YHR079C, strain IRE1, stronger effect = lower value 1 | locus YHR094C, strain hxt1, stronger effect = lower value 0.987 | locus YHR129C, strain ARP1, stronger effect = lower value 1.01 | locus YHR142W, strain chs7, stronger effect = lower value 1.03 | locus YHR200W, strain rpn10, stronger effect = lower value 0.997 | locus YIL066C, strain RNR3, stronger effect = lower value 1.02 | locus YIL073C, strain SPO22, stronger effect = lower value 0.989 | locus YIL125W, strain kgd1, stronger effect = lower value 0.988 | locus YIR030C, strain dcg1, stronger effect = lower value 0.996 | locus YJL092W, strain hpr5, stronger effect = lower value 1 | locus YJL095W, strain BCK1 (second series), stronger effect = lower value 1.01 | locus YJL095W, strain BCK1, stronger effect = lower value 1.03 and 0.993 | locus YJL115W, strain asf1, stronger effect = lower value 1 | locus YJL129C, strain trk1, stronger effect = lower value 1.02 | locus YJL134W, strain LCB3, stronger effect = lower value 1.01 | locus YJL154C, strain vps35, stronger effect = lower value 1.01 | locus YJL164C, strain tpk1, stronger effect = lower value 1 | locus YJL166W, strain qcr8, stronger effect = lower value 0.992 | locus YJL168C, strain set2, stronger effect = lower value 0.994 | locus YJL187C, strain SWE1 (second series), stronger effect = lower value 1.02 | locus YJL187C, strain SWE1, stronger effect = lower value 1 | locus YJR043C, strain POL32, stronger effect = lower value 1.01
